In PubChem BioAssay:
Results filed as inconclusive are left out. Active and inactive are the calls of the source. Cut-off read from the data, not from the text of the source, unless noted: active = inhibition above about 30%; inactive = the rest.

Legend:
[1] = Her2 expression decrease, cell viability multiplex – SKBR3 breast tumor cells, AlphaScreen, ATP viability, primary screen (AID 461;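 active = Her2 level under about 52% in both replicate screens, with viability over 70% of control, limit read from the data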;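 for Her2 level: lower value means less Her2 protein in the cells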;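 for viability: percent of carrier control wells set as 100% viability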); conditions: SKBR3 Her2 protein level, 18-24 h, measured here: SKBR3 viability, ATP luminescence, at 10 µM
[2] = molecular target: Receptor tyrosine-protein kinase erbB-2 (Homo sapiens) (UniProt P04626); test: as above; conditions: 18-24 h, at 10 µM, stronger effect = lower value
Receptor tyrosine-protein kinase erbB-2 (Homo sapiens), sequence (P04626 whole entry, looked up): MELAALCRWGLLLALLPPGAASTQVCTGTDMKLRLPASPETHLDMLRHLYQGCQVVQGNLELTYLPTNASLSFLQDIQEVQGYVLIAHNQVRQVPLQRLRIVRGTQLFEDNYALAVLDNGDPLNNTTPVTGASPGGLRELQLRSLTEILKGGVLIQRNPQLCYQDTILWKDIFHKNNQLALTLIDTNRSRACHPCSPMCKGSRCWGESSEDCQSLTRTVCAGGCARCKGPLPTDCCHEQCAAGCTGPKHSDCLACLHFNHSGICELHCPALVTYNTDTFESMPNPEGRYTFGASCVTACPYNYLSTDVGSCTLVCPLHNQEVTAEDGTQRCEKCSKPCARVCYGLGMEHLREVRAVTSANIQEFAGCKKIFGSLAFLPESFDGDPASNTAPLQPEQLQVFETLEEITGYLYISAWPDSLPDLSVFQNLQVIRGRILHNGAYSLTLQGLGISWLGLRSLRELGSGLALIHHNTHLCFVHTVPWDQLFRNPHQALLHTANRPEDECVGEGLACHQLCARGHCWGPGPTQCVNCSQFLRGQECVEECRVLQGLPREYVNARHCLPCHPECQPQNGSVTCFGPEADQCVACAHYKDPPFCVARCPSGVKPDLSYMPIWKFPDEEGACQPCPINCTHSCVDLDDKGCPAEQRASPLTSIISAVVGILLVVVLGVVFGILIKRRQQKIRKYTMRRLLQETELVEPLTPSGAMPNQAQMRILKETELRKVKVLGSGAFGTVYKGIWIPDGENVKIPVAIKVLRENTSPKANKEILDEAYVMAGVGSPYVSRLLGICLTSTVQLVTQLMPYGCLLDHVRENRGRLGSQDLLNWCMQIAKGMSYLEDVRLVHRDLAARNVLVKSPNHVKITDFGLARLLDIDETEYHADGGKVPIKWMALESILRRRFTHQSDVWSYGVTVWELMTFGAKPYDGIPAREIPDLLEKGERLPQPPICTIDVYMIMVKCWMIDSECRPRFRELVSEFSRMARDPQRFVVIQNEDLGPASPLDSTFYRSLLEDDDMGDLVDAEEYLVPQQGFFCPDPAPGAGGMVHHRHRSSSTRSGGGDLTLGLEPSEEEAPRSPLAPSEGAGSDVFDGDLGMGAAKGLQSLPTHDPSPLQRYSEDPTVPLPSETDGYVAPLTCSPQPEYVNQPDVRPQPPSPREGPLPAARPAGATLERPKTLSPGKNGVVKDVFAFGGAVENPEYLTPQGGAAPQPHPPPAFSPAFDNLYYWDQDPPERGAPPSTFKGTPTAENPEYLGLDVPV

[3] = reduced viability of SK-BR-3 breast cancer cells – cell-based, 24 h, human, pilot screen (AID 572;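 active = viability at or below 10% of carrier control in both of two separate runs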;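 note: compound exposure lasted between 18 and 24 h rather than exactly 24 h; 100% = carrier-treated control wells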); conditions: SK-BR-3 viability, CellTiter-Glo luminescence, at 10 µM, stronger effect = lower value
[4] = HUVEC growth inhibition – cell-based, human, primary screen (AID 575;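 active = viability at or below 30% in both replicate assays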;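 note: 100% = median of untreated cell wells with 0.1% DMSO on each plate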); conditions: HUVEC proliferation, CellTiter-Glo luminescence, 72 h; at 10 µM; stronger effect = lower value
[5] = H69AR cell proliferation blockers – human, duplicate replicates, primary screen (AID 580;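 active = viability at or under a set limit in both replicates, limit being median viability minus 3 SD, cut at about 48% in these data, passing the limit was not always enough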;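 note: 100% = mean luminescence of untreated wells and 0% = no signal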); conditions: H69AR lung tumor cells viability, ATP luminescence, 72 h; at 10 µM; stronger effect = lower value
[6] = yeast transport mutant growth inhibition pilot in 384-well plates, post-Golgi transport modulator project (AID 636; in the data active = inhibition above about 31%); conditions: absorbance 615 nm, about 18 h, stronger effect = higher value
[7] = growth suppression of yeast trafficking mutant, preliminary HTS, modulators of trafficking downstream of Golgi apparatus project, 1536-format plate, OD 615 nm (AID 637); conditions: yeast transport mutant growth, absorbance 615 nm, 18 h; stronger effect = higher value
[8] = S. cerevisiae growth inhibition in permissive medium (OD615), pilot counter-assay for S. cerevisiae lifespan shortening project, permissive growth control (AID 705;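 active = growth inhibition above 25% in both replicates, a cutoff set 3 SD above the mean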); conditions: OD615, 24 h, at 10 µM, stronger effect = higher value
[9] = S. cerevisiae growth inhibition in restrictive medium, OD615, pilot screen, restrictive growth control, yeast lifespan reduction project (AID 706;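 active = growth inhibition above a set limit, 3 SD over mean compound inhibition, in both replicates, cut at about 43% in these data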;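 note: modified DeaD lifespan yeast strain shifted to restrictive glucose medium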); conditions: OD615, 48 h, at 10 µM, stronger effect = higher value
[10] = doxorubicin toxicity protection in MRP-1 cells – H69AR cells, CellTiter-Glo, duplicate, MRP-1 activator project, pilot screen (AID 807;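 active = viability increase at or above a cutoff of the median across tested compounds plus 3 SD, cut at about 8.5% in these data, passing the limit was not always enough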;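 note: compound pretreatment 18-22 h then 72 h combined with doxorubicin; 0% = doxorubicin alone and 100% = vehicle without doxorubicin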); conditions: H69AR viability with doxorubicin, CellTiter-Glo luminescence; at 10 µM; stronger effect = higher value
[11] = viability of HCT116 without oncogenic beta-catenin – human colon tumor cells, pilot screen (AID 823;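 active = cell viability at or below a set limit in both duplicate runs, the limit being the all-compound median minus 4 SD, cut at about 23% in these data, passing the limit was not always enough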;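 note: 0% = wells killed by 20 µM Hyamine and 100% = untreated DMSO cell wells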); conditions: HCT116 beta-catenin knockout viability, CellTiter-Glo, 60 h; at 10 µM; stronger effect = lower value
[12] = viability of PTEN-null HCT116 cells – cell-based, HCT116 clonal line, CellTiter-Glo, pilot screen (AID 824;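 active = viability at or below 27.92% in each of two runs, the all-compound median minus 4 SD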;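 note: 0% = 20 µM Hyamine control and 100% = vehicle cell control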); conditions: HCT116 PTEN-deleted viability, 60 h, at 10 µM, stronger effect = lower value
[13] = RAM pathway blockade in budding yeast – dse1pr::URA3 reporter, 5-FOA selection, pilot screen (AID 869;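 active = inhibition over a set limit, the all-compound mean plus 3 SD, in both replicate runs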;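 note: 0% = DMSO wells with no growth and 100% = 10 µM 1-NA-PP1 with full growth; RAM network block rescues cells from 5-FOA so hits raise OD615 growth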); conditions: S. cerevisiae dse1pr::URA3 5-FOA growth, OD615, 2 d; at 10 µM; stronger effect = higher value; strain carries analog-sensitive mutant Cbk1 kinase
[14] = RAM signaling pathway blockade in yeast – S. cerevisiae, Pdr1DBD-CYC8 efflux-inhibited sensitized strain, primary screen (AID 1298;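 active = RAM network inhibition above 8.4% in each of two replicates, 3 SD over the compound average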;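 note: 0% = DMSO untreated cells without growth and 100% = 10 µM 1-NA-PP1 full growth; higher means more yeast growth rescued from 5-FOA killing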); conditions: S. cerevisiae cbk1-as DSE1-URA3 strain, 5-FOA growth OD615, 2 d; at 50 µM; stronger effect = higher value
[15] = MRP1 drug-resistance reversers in H69AR cells – cell-based, doxorubicin co-treatment, pilot screen (AID 601;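 active = viability loss from added drug above about 55%, and viability with drug at most 40%, in both replicates, limit read from the data, passing the limit was not always enough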); conditions: CellTiter-Glo, 72 h, at 10 µM; for differential viability (reversal): stronger effect = higher value
[16] = H69AR cells + 2 uM doxorubicin, measured here: viability with 2 uM doxorubicin, stronger effect = lower value
[17] = H69AR cells, compound alone cytotoxicity

SMILES | viability [1] [%] | Her2 level [2] | viability [3] | viability [4] | viability [5] | inhibition [6] | inhibition [7] | growth inhibition [8] | growth inhibition [9] | viability increase [10] | viability [11] | viability [12] | inhibition [13] | RAM network inhibition [14] | differential viability (reversal) ([15]; H69AR cells + 2 uM doxorubicin) | viability [15, 16] [%] | viability [15, 17] [%]
Cc1ccc2oc(=O)c3cnn(CC(=O)N4CCCCC4C)c3c2c1 (stereo unspecified) | 91.5 | 108% (inactive) | 91.5% (inactive) | 103% (inactive) | 89.2% (inactive) | -0.27% (inactive) | 2.62% (inactive) | -9.82% (inactive) | -6.86% (inactive) | -3.34% (inactive) | 84.1% (inactive) | 87.1% (inactive) | 3.4% (inactive) | 0.87% (inactive) | – | – | –
COCCn1c(SCC(=O)N2CCc3ccccc32)nc2c(c1=O)SC(C)C2 (stereo unspecified) | 77 | 104% (inactive) | 77% (inactive) | 67.8% (inactive) | 78.8% (inactive) | -3.87% (inactive) | -2% (inactive) | 6.33% (inactive) | 13.2% (inactive) | -2.72% (inactive) | 94.1% (inactive) | 94.3% (inactive) | 0.465% (inactive) | 6.03% (inactive) | – | – | –
O=C1NC(=O)C(CC(=O)N(Cc2ccco2)C2(C(=O)NC3CCCC3)CCCCC2)N1 (stereo unspecified) | 99.5 | 116% (inactive) | 99.5% (inactive) | 106% (inactive) | 92.6% (inactive) | -7.95% (inactive) | -6.51% (inactive) | -7.63% (inactive) | -4.51% (inactive) | -3.06% (inactive) | – | 89% (inactive) | 0.975% (inactive) | -0.51% (inactive) | -1.5% (inactive) | 94.1 | 92.6
COc1ccc(NC(=O)CC2Sc3ncnn3C2=O)cc1 (stereo unspecified) | 109 | 80.5% (inactive) | 109% (inactive) | 88.3% (inactive) | 111% (inactive) | 0.77% (inactive) | 4% (inactive) | – | 22.2% (inactive) | -3.8% (inactive) | 95.2% (inactive) | 104% (inactive) | 1.05% (inactive) | 6.37% (inactive) | 27% (inactive) | 83.5 | 111
CC1CCc2nn(CC(=O)N3CCN(C(=O)c4ccco4)CC3)cc2C1 (stereo unspecified) | 79.5 | 95.5% (inactive) | 79.5% (inactive) | 119% (inactive) | 91.6% (inactive) | 0% (inactive) | 2.67% (inactive) | -0.485% (inactive) | 5.38% (inactive) | – | 104% (inactive) | 97.9% (inactive) | 3.15% (inactive) | 7.21% (inactive) | 11.8% (inactive) | 79.8 | 91.6
CC1CCN(Cc2ccc(NC(=O)C3CCN(c4nnc(-n5cccc5)s4)CC3)cc2)CC1 | 86.5 | 90.5% (inactive) | 86.5% (inactive) | 4.64% (active) | 78.5% (inactive) | -4.27% (inactive) | 1.33% (inactive) | 3.76% (inactive) | 2.38% (inactive) | -2.95% (inactive) | – | – | 0.695% (inactive) | 4.34% (inactive) | -1.01% (inactive) | 79.5 | 78.5
COc1cccc(-c2nc(CS(=O)(=O)CC(=O)Nc3cc(C)ccc3C)c(C)o2)c1 | 76 | 86.5% (inactive) | 76% (inactive) | 70.7% (inactive) | – | -1.73% (inactive) | -4.1% (inactive) | -3.37% (inactive) | -3.22% (inactive) | -1.75% (inactive) | 98.4% (inactive) | 91.4% (inactive) | 3.55% (inactive) | 0.99% (inactive) | 15.3% (inactive) | 50.8 | 66.1
CCn1c(NC(=O)c2cccc(Cn3cc(Cl)cn3)c2)nc2ccccc21 | 93.5 | 75% (inactive) | 93.5% (inactive) | 69% (inactive) | – | -0.53% (inactive) | 0.16% (inactive) | -10.1% (inactive) | 7.82% (inactive) | -0.12% (inactive) | 40.3% (inactive) | 40.1% (inactive) | 0.95% (inactive) | 4.07% (inactive) | -8.54% (inactive) | 65.1 | 56.5
C=CCn1c(COc2ccc(CC)cc2)nnc1SC/C(O)=C(\C#N)c1nc2ccccc2[nH]1 | 86.5 | 88% (inactive) | 86.5% (inactive) | 59.8% (inactive) | 106% (inactive) | -0.92% (inactive) | -6% (inactive) | 1.15% (inactive) | 0.59% (inactive) | – | 92.6% (inactive) | 91.3% (inactive) | 2.46% (inactive) | 6.17% (inactive) | -1.07% (inactive) | 107 | 106
CC1CC(C)CN(Cc2nc3c(c(=O)n(C)c(=O)n3C)n2Cc2ccccc2Cl)C1 (stereo unspecified) | 87.5 | 104% (inactive) | 87.5% (inactive) | 97.8% (inactive) | 89.5% (inactive) | -3.2% (inactive) | 0.67% (inactive) | 2.67% (inactive) | -4.42% (inactive) | -1.15% (inactive) | 102% (inactive) | 97.8% (inactive) | 0.655% (inactive) | 3.22% (inactive) | – | – | –
CC(O)CN1C(=O)C(CC(=O)Nc2ccc(Cl)cc2)SC1=Nc1ccccc1 (stereo unspecified) | 97 | 101% (inactive) | 97% (inactive) | 57% (inactive) | 66.4% (inactive) | -6.99% (inactive) | -7.94% (inactive) | -9.07% (inactive) | -7.22% (inactive) | -3.6% (inactive) | – | 59.2% (inactive) | 2.45% (inactive) | 6.03% (inactive) | -10.2% (inactive) | 76.6 | 66.4
CN(C)c1ccc(NC(=O)Cn2cc3c(n2)CCCC3)cc1 | 77.5 | 67% (inactive) | 77.5% (inactive) | – | 74% (inactive) | -4.13% (inactive) | -5% (inactive) | 11.9% (inactive) | 13.9% (inactive) | -2.45% (inactive) | 64.2% (inactive) | 62% (inactive) | 2% (inactive) | 1.84% (inactive) | -10.1% (inactive) | 84.1 | 74
CC(=O)n1cc(-c2ccncc2)c2ccccc21 | 94 | 108% (inactive) | 94% (inactive) | – | 85.3% (inactive) | -7.2% (inactive) | -3% (inactive) | -5.77% (inactive) | -1.47% (inactive) | -3.7% (inactive) | 86.7% (inactive) | 82.6% (inactive) | 0.135% (inactive) | 0.27% (inactive) | 6.14% (inactive) | 79.2 | 85.3
Cc1cc(C)c2c(=O)n(CC(=O)NCCCN3CCN(c4ccccc4F)CC3)sc2n1 | 107 | 70.5% (inactive) | 107% (inactive) | – | 3.21% (active) | -4.8% (inactive) | 10% (inactive) | 16.2% (inactive) | 7.71% (inactive) | -7.84% (inactive) | 3.95% (active) | 1.7% (active) | 1.52% (inactive) | 5% (inactive) | 2.02% (inactive) | 1.19 | 3.21
Cc1ccccc1-c1nc(CN2CCC(C(=O)NC3CCN(Cc4ccccc4)CC3)CC2)c(C)o1 | 91 | 77.5% (inactive) | 91% (inactive) | – | 86.3% (inactive) | -5.87% (inactive) | 3% (inactive) | -8.2% (inactive) | -3.5% (inactive) | -7.96% (inactive) | 6.4% (active) | 9.9% (active) | 1.26% (inactive) | 1.75% (inactive) | 7.26% (inactive) | 79 | 86.3
O=C(Nc1ncc(Cc2ccccc2)s1)C1CCCO1 (stereo unspecified) | – | – | 91.5% (inactive) | 84.3% (inactive) | 103% (inactive) | -4.67% (inactive) | -9.34% (inactive) | -14.2% (inactive) | 3.14% (inactive) | 1.91% (inactive) | 103% (inactive) | 103% (inactive) | 0.015% (inactive) | -2.16% (inactive) | 10.9% (inactive) | 92.2 | 103
COc1ccc(NC(=O)Nc2ccc(N3CCCC3=O)cc2)cc1OC | – | – | 126% (inactive) | 104% (inactive) | 104% (inactive) | -4.93% (inactive) | -3.64% (inactive) | -1.9% (inactive) | 3.45% (inactive) | -3.97% (inactive) | 107% (inactive) | 93.8% (inactive) | 0.135% (inactive) | 0.87% (inactive) | 15.2% (inactive) | 89.1 | 104
Cc1ccc2nc(NC(=O)Cn3cc4c(n3)CCCCC4)sc2c1 | 91.5 | 106% (inactive) | 91.5% (inactive) | – | 93% (inactive) | 0.51% (inactive) | -4.67% (inactive) | -4.68% (inactive) | 10.6% (inactive) | -3.78% (inactive) | 98.2% (inactive) | 97% (inactive) | 2.76% (inactive) | 3.93% (inactive) | -3.56% (inactive) | 96.6 | 93
Cc1ccc(C2c3c(oc4ccccc4c3=O)C(=O)N2c2nnc(C(C)C)s2)o1 (stereo unspecified) | 84 | 61% (inactive) | 84% (inactive) | – | 11.2% (active) | -5.2% (inactive) | 3.17% (inactive) | -13.3% (inactive) | -9.87% (inactive) | -3.23% (inactive) | 104% (inactive) | 98.1% (inactive) | 0.83% (inactive) | 1.85% (inactive) | -3.47% (inactive) | 14.7 | 11.2
O=C(NCCN1C(=O)C2C3C=CC(C3)C2C1=O)Nc1ccccn1 (stereo unspecified) | 114 | 102% (inactive) | 114% (inactive) | – | 95.8% (inactive) | -3.6% (inactive) | -2.33% (inactive) | 5% (inactive) | -0.24% (inactive) | -0.81% (inactive) | 107% (inactive) | 92.2% (inactive) | 0.595% (inactive) | 3.24% (inactive) | 12.5% (inactive) | 83.3 | 95.8
